# High-throughput results from PubChem BioAssay.
# A340 absorber: absorbance at 340 nm | compound absorbance at 340 nm, fold over control | fold change at 10 µM | 65,000 tested, under 10 active;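 active = at 10 µM dose, initial 340 nm absorbance at least 2 fold that of control wells; inactive = change under 2 fold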;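 note: initial absorbance extrapolated from kinetic A340 decline of NADH oxidation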
# Autofluor 339: intrinsic fluorescence of library compounds, ex339/em460 – biochemical, MLSMR library, data from DPM-DC assay, artefact control, profiling panel; actives 5.5% (n = 65,000); compound autofluorescence, ex339/em460 nm, NADH buffer; active compounds read high; 1 = no-compound wells, NADH background; fluorescence fold increase at 10 µM;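 active = at 10 µM, mean starting fluorescence two-fold or more over control wells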;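 note: signal is the first read of a kinetic run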
# PMK inhibit: inhibitors of Streptococcus pneumoniae phosphomevalonate kinase. purified PMK, PK/LDH-coupled NADH absorbance 340 nm. inhibition, % at 10 µM. actives 0.49% (n = 65,000). AID 539;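 active = top-ranked compounds by inhibition in the single 10 µM screen, taking a fixed number of the strongest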
# Spn DPM-DC inh: S. pneumoniae DPM-DC inhibition; actives 0.49% (n = 65,000); purified DPM-DC, PK/LDH coupled NADH fluorescence; calls only at 10 µM;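 active = the 320 compounds with the highest percent inhibition in the single-dose primary screen, excluding strongly autofluorescent ones, cut at about 32% in these data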;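 note: kinetic rate of NADH fluorescence loss reporting ADP formed by the decarboxylase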
# NADH coupling: inhibition of NAD/NADH coupling enzymes, library profiling; coupled PK/LDH NADH assays, four targets; IC50, µM (titrated, usually from 10 µM); actives 0.02% (n = 65,000);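 active = single-dose screening hits from any of four coupled enzyme assays that gave an IC50 when retested across doses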;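 note: the DPM-DC format reads NADH fluorescence rather than 340 nm absorbance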
# Spn MK inh: inhibitors of Streptococcus pneumoniae mevalonate kinase; inhibition, % at 10 µM; purified MK, PK/LDH-coupled NADH absorbance 340 nm; actives 0.48% (n = 65,000);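 active = ranked among the strongest by inhibition in the single 10 µM screen, a fixed top-ranked set picked for dose follow-up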
# A number is an active result; . = inactive; / = no result given; + = active, no number. A selection: hits, their analogues and other compounds. The true share with any hit is near 6.3%.
SMILES,A340 absorber,Autofluor 339,PMK inhibit,Spn DPM-DC inh,NADH coupling,Spn MK inh
Cc1ccnc(NC2c3ccccc3C(=O)N2Cc2ccccc2Cl)c1 (configuration not stated),.,.,.,.,.,.
NC1C2CN(c3nc4c(cc3F)c(=O)c(C(=O)O)cn4-c3ccc(F)cc3F)CC12 (configuration not stated),.,2.1,.,.,.,.
CCN(CC)CCOc1cc2c(nn1)Oc1ccccc1N2C,.,3.81,.,/,.,.
O=C(Nc1ccccc1-c1nc2ccccc2o1)c1ccc2c(c1)OCCO2,.,3.26,.,/,.,.
Cc1ccc(C(=O)Nc2cnc3sc(C)nn3c2=O)cc1,.,.,.,.,.,.
CCOC(=O)c1ccccc1NC(=O)c1cc2sccc2n1C,.,2.6,.,.,.,.
O=C(Cn1ncc2c1-c1ccccc1OC2)N1CCN(Cc2ccc3c(c2)OCO3)CC1,.,.,.,.,.,.
S=c1[nH]nc(-c2ccncc2)n1Cc1ccccc1,.,.,.,.,.,.
COc1ccc(-c2cc(C(F)F)n3ncc(C(=O)N4CCN(C(=O)c5ccco5)CC4)c3n2)cc1,.,2.1,.,/,.,.
N=c1oc2ccc3ccccc3c2cc1-c1nnc2n1CCCCC2,.,2.09,.,/,.,.
O=C(O)c1ccc2cccc(Cl)c2c1O,.,2.5,.,.,.,.
COc1ccc(-n2c(SCc3nnc(-c4ccccc4)o3)nnc2-c2ccccc2)cc1,.,.,26,.,.,.
O=C(NCCN1CCOCC1)c1cc2c(=O)n3ccccc3nc2n1Cc1ccccc1,.,3.89,.,/,.,.
Cc1cc(C)c2c(=O)[nH]c(=O)n(Cc3ccccc3)c2n1,.,.,.,.,.,.
CC(=O)c1cc2c(cc1NC(=O)Nc1cccc(Cl)c1)OCCO2,.,2.6,.,.,.,.
CC1(C)CC(=O)C2=C(C1)N(CCN1CCOCC1)C1=C(C(=O)CC(C)(C)C1)C2c1ccc(Cl)cc1,.,5,.,/,.,.
CCOc1nc(C)ccc1-c1noc(-c2ccncc2)n1,.,.,.,.,.,.
CCOC(=O)CC1C(=O)NC2CCCCC2N1C(=O)Nc1ccc(Cl)cc1 (configuration not stated),.,.,.,.,.,.
O=C(CSc1nnc2scc(-c3ccccc3)n12)N1CCN(Cc2ccccc2)CC1,.,.,.,.,.,.
N#Cc1nc(-c2ccccc2F)oc1NCCc1ccccn1,.,2.3,.,/,.,.
CC(=O)NC(CCS(C)(=O)=O)C(=O)N1CCc2ccccc21 (configuration not stated),.,.,.,.,.,.
COc1ccc(OC)c(S(=O)(=O)N2CCC(C(=O)Nc3cccc(C(F)(F)F)c3)CC2)c1,.,.,.,.,.,.
CC(C)Cn1cc(C(=O)NCc2cccs2)c2c3ccccc3n(C)c2c1=O,.,2.6,.,.,.,.
COc1ccccc1Cn1c(-c2ccco2)nc2nc3ccccc3nc21,.,.,.,.,.,.
CCOc1nc(-c2ccc(OC)cc2)ccc1-c1noc(-c2cccnc2)n1,.,.,.,.,.,.
SMILES,A340 absorber,Autofluor 339,PMK inhibit,Spn DPM-DC inh,NADH coupling,Spn MK inh
Cc1nn(-c2ccc(F)cc2)c2c1cc(C#N)c1nc3ccccc3n12,.,2.5,.,/,.,.
CCOC(=O)c1c(C)n(C)c2ccc(OC)c(NC(=O)CN3CCN(C(=O)c4ccco4)CC3)c12,.,.,.,.,.,.
CCOC(=O)c1ccccc1NC(=O)CSc1nc2ccccc2n1CC(=O)N1CCCC1,.,.,.,.,.,.
Cc1oc(-c2cc(Cl)ccc2Cl)cc1-c1nn2c(C)nnc2s1,.,.,.,.,.,.
CC(=O)Nc1c(C(=O)N2CCN(c3ncccn3)CC2)cnn1-c1ccccc1Cl,.,.,.,.,.,.
CCOC(=O)c1cc2ccc(OC(=O)c3ccco3)cc2oc1=O,.,3.7,.,/,.,.
Cc1cc(NC(=O)CN2CCN(c3ccccc3F)CC2)nc2c1c(=O)oc1ccccc12,.,.,.,.,.,.
COc1ccc(C2C=C(c3ccc(C)cc3)Nc3ncnn32)cc1 (configuration not stated),.,2.4,.,/,.,.
Cc1nc(-c2ccccc2)cc(=O)[nH]1,.,.,.,.,.,.
CCn1c(COc2ccc(C)cc2)nnc1SCC(=O)Nc1ccc2c(c1)OCCO2,.,2,.,.,.,.
O=C1CCCc2c1nc(-c1ccccc1)n2O,.,2.11,.,/,.,93.0
Cc1nnc2sc(-c3ccc(NC(=O)CSc4ccc(Cl)cc4)cc3)nn12,.,.,.,.,.,.
CCOC(=O)C1CCN(Cc2nc3ccc(Cl)cc3n2CCO)CC1,.,.,.,.,.,.
